Records with an inconclusive call do not appear. Active and inactive are the calls of the source. Calls follow the shape of the dose curve; as a rule, active = well fitted inhibition curve with a large enough effect; inconclusive = small, poorly fitted or top-dose-only effect; inactive = flat fitted curve, though single readings scatter.
Experiments:
NIH3T3 [1] = experiment: Cytotoxic Profiling of Annotated Libraries Using Quantitative High-Throughput Screening (AID 1296008); details: Five cell lines viability, CellTiter-Glo ATP luminescence, 48-72 h; max response: hits give low values
Procedure, shortened: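 Cells exposed to compounds for 48 or 72 hr at 37 degrees Celsius. Viability read as ATP-coupled luminescence with CellTiter-Glo after 10 min at room temperature.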

HACAT = experiment: qHTS assay to identify novel small-molecules to repurpose for Merkel cell carcinoma treatment (AID 1296009); details: MCC and control cell lines, CellTiter-Glo viability, 72 h; at 44.8 µM (top of the series) unless noted
Procedure, shortened: (§1)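 Cells were incubated with compound for 72 hr at 37 degree celsius before CellTiter-Glo addition. Luminescence was normalized with no-cell wells as full cytotoxicity and DMSO as baseline.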

MCC-13 = experiment: as above; details: MCC and control cell lines, CellTiter-Glo viability, 72 h; series mostly up to 46 µM
Procedure, shortened: as §1

MCC-26 = experiment: as above; details: MCC and control cell lines, CellTiter-Glo viability, 72 h; series mostly up to 46 µM
Procedure, shortened: as §1

MKL-1 = experiment: as above; details: MCC and control cell lines, CellTiter-Glo viability, 72 h; series mostly up to 46 µM
Procedure, shortened: as §1

MKL-2 = experiment: as above; details: MCC and control cell lines, CellTiter-Glo viability, 72 h; series mostly up to 46 µM
Procedure, shortened: as §1

UISO = experiment: as above; details: MCC and control cell lines, CellTiter-Glo viability, 72 h; series mostly up to 46 µM
Procedure, shortened: as §1

WaGa = experiment: as above; details: MCC and control cell lines, CellTiter-Glo viability, 72 h; series mostly up to 46 µM
Procedure, shortened: as §1

HEK293T = experiment: as above; details: MCC and control cell lines, CellTiter-Glo viability, 72 h; at 44.8 µM (top of the series) unless noted
Procedure, shortened: as §1

NIH3T3 [2] = experiment: as above; details: MCC and control cell lines, CellTiter-Glo viability, 72 h; at 44.8 µM (top of the series) unless noted
Procedure, shortened: as §1
% is scaled to controls: 0 for no effect and ±100 for the full control effect.
Also: nearly all actives have a fitted effect of over 60% in size.

C[N+]1(C)CCC(OC(=O)C(O)(c2ccccc2)C2CCCC2)C1 (stereo not drawn)
inactive: max response (NIH3T3 [1]) -0.313% | outcome (HACAT) | Potency (MCC-13) | Potency (MCC-26) | Potency (MKL-1) | Potency (MKL-2) | Potency (UISO) | Potency (WaGa)

COc1cc(C(=O)NC2CCCNC2)cc(OC)c1OC (stereo not drawn)
inactive: max response (NIH3T3 [1]) 4.73% | outcome (HACAT) | Potency (MCC-13) | Potency (MCC-26) | Potency (MKL-1) | Potency (MKL-2) | Potency (UISO) | Potency (WaGa)

Cc1ncc(CO)c(CO)c1O
inactive: max response (NIH3T3 [1]) -3.24% | outcome (HACAT) | Potency (MCC-13) | Potency (MCC-26) | Potency (MKL-1) | Potency (MKL-2) | Potency (UISO) | Potency (WaGa)

CSc1ccc(/C=C2/C(C)=C(CC(=O)O)c3cc(F)ccc32)cc1
inactive: max response (NIH3T3 [1]) -3.24% | outcome (HACAT) | Potency (MCC-13) | Potency (MCC-26) | Potency (MKL-1) | Potency (MKL-2) | Potency (UISO) | Potency (WaGa)

CCO[C@H](Cc1ccc(OCCc2ccc(OS(C)(=O)=O)cc2)cc1)C(=O)O
inactive: max response (NIH3T3 [1]) -1.31% | outcome (HACAT) | Potency (MCC-13) | Potency (MCC-26) | Potency (MKL-1) | Potency (MKL-2) | Potency (UISO) | Potency (WaGa)

O=C1CCCc2c(O)cccc21
inactive: max response (NIH3T3 [1]) -15.1% | outcome (HACAT) | Potency (MCC-13) | Potency (MCC-26) | Potency (MKL-1) | Potency (MKL-2) | Potency (UISO) | Potency (WaGa)

COC(=O)C1=C(C)NC(C)=C(C(=O)OCCc2ccc(N3CCN(C(c4ccccc4)c4ccccc4)CC3)cc2)C1c1cccc([N+](=O)[O-])c1 (stereo not drawn)
inactive: max response (NIH3T3 [1]) -0.486% | outcome (HACAT) | Potency (MCC-13) | Potency (MCC-26) | Potency (MKL-1) | Potency (MKL-2) | Potency (UISO) | Potency (WaGa)

Oc1ccccc1
inactive: max response (NIH3T3 [1]) 3.74% | outcome (HACAT) | Potency (MCC-13) | Potency (MCC-26) | Potency (MKL-1) | Potency (MKL-2) | Potency (UISO) | Potency (WaGa)

CCOCCn1c(C2CCN(CCc3ccc(C(C)(C)C(=O)O)cc3)CC2)nc2ccccc21
inactive: max response (NIH3T3 [1]) -0.532% | outcome (HACAT) | Potency (MCC-13) | Potency (MCC-26) | Potency (MKL-1) | Potency (MKL-2) | Potency (UISO) | Potency (WaGa)

CCC(C(=O)OCCN1CCOC(c2ccccc2)C1C)c1ccccc1 (stereo not drawn)
inactive: max response (NIH3T3 [1]) -22.2% | outcome (HACAT) | Potency (MCC-13) | Potency (MCC-26) | Potency (MKL-1) | Potency (MKL-2) | Potency (UISO) | Potency (WaGa)

Cc1oc(=O)oc1COC(=O)[C@@H]1N2C(=O)[C@@H](NC(=O)[C@H](N)c3ccccc3)[C@H]2SC1(C)C
inactive: max response (NIH3T3 [1]) -3.48% | outcome (HACAT) | Potency (MCC-13) | Potency (MCC-26) | Potency (MKL-1) | Potency (MKL-2) | Potency (UISO) | Potency (WaGa)

O=C1c2ccccc2CCc2ccccc21
inactive: max response (NIH3T3 [1]) 0.759% | outcome (HACAT) | Potency (MCC-13) | Potency (MCC-26) | Potency (MKL-1) | Potency (MKL-2) | Potency (UISO) | Potency (WaGa)

C=CCOc1cc(Cl)ccc1C(=O)NCCN(CC)CC
inactive: max response (NIH3T3 [1]) 1.31% | outcome (HACAT) | Potency (MCC-13) | Potency (MCC-26) | Potency (MKL-1) | Potency (MKL-2) | Potency (UISO) | Potency (WaGa)

CC(C)(C)c1cc(C=O)cc(C(C)(C)C)c1O
inactive: max response (NIH3T3 [1]) 1.57% | outcome (HACAT) | Potency (MCC-13) | Potency (MCC-26) | Potency (MKL-1) | Potency (MKL-2) | Potency (UISO) | Potency (WaGa)

COc1ccc2cc(C=O)ccc2c1
inactive: max response (NIH3T3 [1]) 2.35% | outcome (HACAT) | Potency (MCC-13) | Potency (MCC-26) | Potency (MKL-1) | Potency (MKL-2) | Potency (UISO) | Potency (WaGa)

CCC(C(=O)NC(=O)NC(C)=O)c1ccccc1 (stereo not drawn)
inactive: max response (NIH3T3 [1]) -7.72% | outcome (HACAT) | Potency (MCC-13) | Potency (MCC-26) | Potency (MKL-1) | Potency (MKL-2) | Potency (UISO) | Potency (WaGa)

O=C(OCC1(COC(=O)c2cccnc2)CCCC(COC(=O)c2cccnc2)(COC(=O)c2cccnc2)C1O)c1cccnc1
inactive: max response (NIH3T3 [1]) -1.33% | outcome (HACAT) | Potency (MCC-13) | Potency (MCC-26) | Potency (MKL-1) | Potency (MKL-2) | Potency (UISO) | Potency (WaGa)

C/C=C(/C(=C/C)c1ccc(OC(C)=O)cc1)c1ccc(OC(C)=O)cc1
inactive: max response (NIH3T3 [1]) -0.599% | outcome (HACAT) | Potency (MCC-13) | Potency (MCC-26) | Potency (MKL-1) | Potency (MKL-2) | Potency (UISO) | Potency (WaGa)

CCOc1ncc(F)c(=O)[nH]1
inactive: max response (NIH3T3 [1]) -1.34% | outcome (HACAT) | Potency (MCC-13) | Potency (MCC-26) | Potency (MKL-1) | Potency (MKL-2) | Potency (UISO) | Potency (WaGa)

C=C(C)C(=O)OCC(O)CO (stereo not drawn)
inactive: max response (NIH3T3 [1]) 4.75% | outcome (HACAT) | Potency (MCC-13) | Potency (MCC-26) | Potency (MKL-1) | Potency (MKL-2) | Potency (UISO) | Potency (WaGa)

CCc1cc2cc(OC)c(OC)cc2c(Cc2ccccc2)n1
inactive: max response (NIH3T3 [1]) -13.3% | outcome (HACAT) | Potency (MCC-13) | Potency (MCC-26) | Potency (MKL-1) | Potency (UISO) | Potency (WaGa)

COc1cc(/C=C/C(N)=O)cc(OC)c1OC
inactive: outcome (NIH3T3 [1]) | outcome (HEK293T) | Potency (MCC-13) | Potency (MCC-26) | Potency (MKL-1) | Potency (MKL-2) | outcome (NIH3T3 [2]) | Potency (UISO) | Potency (WaGa)

Cc1ccc(CCn2c3c(c4cc(Cl)ccc42)CN(C)CC3)cn1
inactive: max response (NIH3T3 [1]) 0.803% | outcome (HACAT) | Potency (MCC-13) | Potency (MCC-26) | Potency (MKL-1) | Potency (UISO)

CCOC(=O)O[C@]1(C(=O)OCCl)CC[C@H]2[C@@H]3CCC4=CC(=O)C=C[C@]4(C)[C@H]3[C@@H](O)C[C@@]21C
inactive: outcome (NIH3T3 [1]) | outcome (HEK293T) | Potency (MCC-13) | Potency (MCC-26) | Potency (MKL-1) | Potency (MKL-2) | outcome (NIH3T3 [2]) | Potency (UISO) | Potency (WaGa)

O=C1OC2(c3ccccc31)c1cc(I)c(O)c(I)c1Oc1c2cc(I)c(O)c1I
inactive: max response (NIH3T3 [1]) -20.5% | outcome (HACAT) | Potency (MCC-13) | Potency (MCC-26) | Potency (MKL-1) | Potency (UISO) | Potency (WaGa)
